Test [1] can be described thus: inhibitors of TNFa-induced NFkB p65 translocation, primary screen, imaging, HUVEC, MLSMR starter and 10KST1 sets (AID 438;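 active = inhibition above 20% together with a positive visual image hit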;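 also: compound added about 3h40 before a 20 min TNFalpha stimulation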;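 as to inhibition: signal is the nuclear over cytoplasmic p65 intensity ratio per well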). Conditions: HUVEC TNFa-induced p65 nuclear translocation; cell count: measured here: nuclei count (cytotoxicity indicator), at 2.08 µM unless noted; inhibition: at 2 µM, stronger effect = higher value unless noted.
A short description of test [2]: inhibitors of mutant huntingtin aggregation, primary screen, imaging, exon1htt(103Q)mCFP cells, high-content imaging (AID 483;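 active = visual image review flags a hit and inhibition of aggregation exceeds 20%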;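 also: compound exposure lasted 3 days before fixation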;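 as to nuclei count: percent of the per-plate median nuclei count of sample wells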). Conditions: exon1htt(103Q)mCFP cell line, aggregate imaging, at 2 µM; inhibition of aggregation: stronger effect = higher value; nuclei count: measured here: cell count, toxicity.
A short description of test [3]: inhibitors of E-selectin induction by TNFa, primary screen, imaging, HUVEC, immunofluorescence, MLSMR starter and 10KST1 sets (AID 487;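 active = visually confirmed hit in the image check and inhibition above 20%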;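 as to inhibition: signal is fraction of cell area covered by stained E-selectin grains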;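 as to nuclei count: 100% = median nuclei count of all wells on the same plate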). Conditions: HUVEC TNFalpha-induced E-selectin immunofluorescence imaging, at 2 µM; inhibition: stronger effect = higher value; nuclei count: measured here: cell number, toxicity.
Test [4] can be described thus: DUSP6 inhibitors restoring Erk phosphorylation by chemical complementation, primary imaging in DUSP6-transfected HeLa (AID 609;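 active = compounds giving at least 50% inhibition in the cell-based MKP-3 phosphatase rescue imaging test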;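 as to inhibition: phospho-Erk level distribution per well compared with pooled transfected vehicle control wells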). To be noted: HeLa MKP-3 transfected, phospho-Erk imaging KS statistic, at 10 µM.
The target in test [5] is Dual specificity protein phosphatase 6 (Homo sapiens) (UniProt Q16828). The test is described as above. Conditions: HeLa MKP-3 transfected, phospho-Erk imaging KS statistic, at 10 µM, stronger effect = higher value.
Test [6] deals with Voltage-gated potassium channel subunit beta-2 (Rattus norvegicus) (UniProt P62483). Briefly: KvBeta enzyme negative modulators, primary screen, biochemical, NADPH fluorescence (AID 622;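 active = fluorescence slope higher than the sample average by over 3 SD, cut at about -0.22 in these data, passing the limit was not always enough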;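 also: slope of raw intensity against log time taken from 70 to 1610 s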). Conditions: recombinant KvBeta, 4-cyanobenzaldehyde reduction, at 10 µM, stronger effect = higher value.
Test [7] shares this target. Briefly: KvBeta positive modulators, primary screen, biochemical, NADPH fluorescence (AID 623;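 active = NADPH fluorescence slope more negative than the mean of all samples by about 3 SD, 99.7% confidence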;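 also: fluorescence intensity change per second fitted from 20 to 320 s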). Conditions: Recombinant KvBeta, NADPH fluorescence decrease slope, 10 min; at 10 µM; stronger effect = lower value.
The target in test [8] is Alpha-2C adrenergic receptor (Homo sapiens) (UniProt P18825). Briefly: modulators of alpha2C/GIRK thallium flux, primary screen, cell-based, HEK293 alpha2C/GIRK1/2 (AID 624;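 active = fluorescence slope after compound addition differing from the mean of all screened samples at 99.7% confidence, in either direction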;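 also: slope of fluorescence ratio to pre-addition baseline per second over 15 to 24 s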). To be noted: thallium flux BTC fluorescence, at 10 µM, actives lie on both sides.
A short description of test [9]: inhibitors of larval lipid processing in zebrafish, primary screen, whole organism, PED6 fluorescence, gall bladder and intestine (AID 686;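 active = a full or partial loss of lipid-probe fluorescence in the fish gall bladder, intestine or both, judged by eye; inactive = no fluorescence loss, or compound toxic to the fish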;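 also: larvae 5 to 7 days old with five fish per well; signal comes from phospholipase A2 cleavage of quenched PED6 carried via bile; overnight exposure to compound and PED6 before scoring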). To be noted: Zebrafish larvae PED6 lipid processing, fluorescence scoring.
Test [10] is described as follows: inhibitors of Chlamydomonas gravitaxis, primary screen, whole organism, Chlamydomonas reinhardtii, WT vs cilia-less mutant, absorbance, 96-well (AID 463189).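 Also: 0% = wild type cc124 cells in DMSO and 100% = ciliumless bld1 mutant cells.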 To be noted: OD600 absorbance, 2 days, at 10 µM, stronger effect = higher value.
The nature of test [11]: inhibitors of Sendai virus-induced IRF3 signaling, primary screen, TLR/RLR signaling modifier project, cell-based, Sendai virus stimulus, luciferase, 10K MLSCN set (AID 602276;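 active = inhibition at or above 50% at 10 µM; inactive = inhibition below 50%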;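 also: firefly luciferase from ISG56 promoter only with Renilla not read in this screen; 0% = Sendai virus plus DMSO and 100% = medium plus DMSO without virus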). To be noted: HEK293 RL24 IRF3 luciferase reporter, at 10 µM, stronger effect = higher value. (In a reporter assay the amount or activity of a reporter protein is the signal.)
Test [12] is described as follows: inhibitors of poly I:C-induced TLR3 signaling, primary screen, cell-based, poly I:C stimulus, luciferase, 10K MLSCN set (AID 602277;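 active = inhibition of the reporter signal at or above 50%; inactive = inhibition below 50%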). To be noted: HEK293-TLR3 RL24 IRF3 luciferase reporter, at 10 µM, stronger effect = higher value.
The target of test [13] is Muscarinic acetylcholine receptor M4 (Homo sapiens) (UniProt P08173). The test can be described thus: compounds altering M4/GIRK thallium flux, either direction, primary screen, M4 allosteric agonist project, cell-based, HEK293 M4/GIRK, BTC-AM (AID 625;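 active = fluorescence slope after compound addition differing from the mean of all tested samples at 99.7% confidence, mostly higher but some lower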;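 also: thallium influx through GIRK channels coupled to M4 in HEK293 cells with BTC-AM dye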). To be noted: at 10 µM, actives lie on both sides.
[14] abbreviates: measured here: cell density z-score.
[15] abbreviates: measured here: nuclear c-Myc green intensity z-score.
[16] abbreviates: measured here: nuclear pErk red intensity z-score, stronger effect = higher value.

Values joined by “and” are separate entries in the source; they are usually repeats but may differ in a detail not shown here. Identical values can stand only once. Active and inactive are the calls of the source.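 The calls were made as follows, unless noted: active = inhibition at or above 50% relative to wild type and mutant plate controls; inactive = inhibition below 50%.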

Voltage-gated potassium channel subunit beta-2 (Rattus norvegicus), sequence (P62483 whole entry, looked up): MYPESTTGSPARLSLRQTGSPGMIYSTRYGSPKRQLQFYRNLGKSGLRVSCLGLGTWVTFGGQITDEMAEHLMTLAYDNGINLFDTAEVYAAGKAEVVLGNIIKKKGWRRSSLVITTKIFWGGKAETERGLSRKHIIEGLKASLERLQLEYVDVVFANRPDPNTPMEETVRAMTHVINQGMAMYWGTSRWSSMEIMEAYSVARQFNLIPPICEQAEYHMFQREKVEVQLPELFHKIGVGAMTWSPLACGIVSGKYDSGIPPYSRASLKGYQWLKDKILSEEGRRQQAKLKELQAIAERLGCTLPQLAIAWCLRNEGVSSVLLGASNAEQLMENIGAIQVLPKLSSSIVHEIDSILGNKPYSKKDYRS
Alpha-2C adrenergic receptor (Homo sapiens), sequence (P18825 whole entry, looked up): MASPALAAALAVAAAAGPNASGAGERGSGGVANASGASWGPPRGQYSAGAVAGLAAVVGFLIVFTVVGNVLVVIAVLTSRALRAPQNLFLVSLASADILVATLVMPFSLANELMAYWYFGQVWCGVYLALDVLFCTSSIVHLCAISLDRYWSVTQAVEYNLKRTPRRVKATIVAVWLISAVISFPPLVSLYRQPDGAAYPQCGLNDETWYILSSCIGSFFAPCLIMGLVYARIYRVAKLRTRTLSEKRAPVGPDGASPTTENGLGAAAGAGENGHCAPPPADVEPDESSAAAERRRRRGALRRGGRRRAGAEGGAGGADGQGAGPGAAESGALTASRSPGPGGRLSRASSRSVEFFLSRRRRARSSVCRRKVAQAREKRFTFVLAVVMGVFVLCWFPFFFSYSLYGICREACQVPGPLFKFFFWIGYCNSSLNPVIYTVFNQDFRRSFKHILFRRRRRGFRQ
Dual specificity protein phosphatase 6 (Homo sapiens), sequence (Q16828 whole entry, looked up): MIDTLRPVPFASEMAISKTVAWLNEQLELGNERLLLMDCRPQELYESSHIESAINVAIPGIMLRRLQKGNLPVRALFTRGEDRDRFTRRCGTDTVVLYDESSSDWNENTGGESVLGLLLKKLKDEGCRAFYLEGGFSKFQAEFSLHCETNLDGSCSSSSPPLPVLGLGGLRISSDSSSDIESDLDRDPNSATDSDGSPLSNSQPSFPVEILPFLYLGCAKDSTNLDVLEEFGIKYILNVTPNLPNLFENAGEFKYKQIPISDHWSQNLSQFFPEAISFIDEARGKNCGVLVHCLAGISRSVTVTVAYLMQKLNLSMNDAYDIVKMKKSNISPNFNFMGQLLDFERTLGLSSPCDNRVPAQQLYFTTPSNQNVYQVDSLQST
Muscarinic acetylcholine receptor M4 (Homo sapiens), sequence (P08173 whole entry, looked up): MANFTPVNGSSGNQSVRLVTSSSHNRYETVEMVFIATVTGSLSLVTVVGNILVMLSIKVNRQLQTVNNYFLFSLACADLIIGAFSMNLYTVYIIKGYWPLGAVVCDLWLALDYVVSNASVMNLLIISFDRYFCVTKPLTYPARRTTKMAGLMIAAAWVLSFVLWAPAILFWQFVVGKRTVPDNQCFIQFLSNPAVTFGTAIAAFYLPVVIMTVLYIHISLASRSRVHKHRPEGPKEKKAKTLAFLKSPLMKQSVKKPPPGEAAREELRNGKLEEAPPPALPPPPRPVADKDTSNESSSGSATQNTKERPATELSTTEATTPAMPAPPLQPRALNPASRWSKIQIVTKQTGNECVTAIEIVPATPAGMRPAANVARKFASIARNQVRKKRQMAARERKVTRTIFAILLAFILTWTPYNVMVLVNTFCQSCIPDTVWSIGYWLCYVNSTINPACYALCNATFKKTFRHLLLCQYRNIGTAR

In [1], `CC[N+]1(C)CCCC(OC(=O)C(O)(c2ccccc2)c2ccccc2)C1` (stereo not given) displayed a cell count of 672. Further, the inhibition is -11.6% (inactive) in test [1]; -116% (inactive) in test [3]; 5.42% (inactive) in test [5]; -2.15% (inactive) in test [10]; -2.74% (inactive) in test [11]; 37.1% (inactive) in test [12]. Moreover, the inhibition of aggregation in test [2] is -2.7% (inactive). Also, the results for the nuclei count in [2] and in [3] were 107% and 119%, respectively. The z-score is 1.46 in test [4] (setting [14]), -0.0245 in [4] (setting [15]) and -0.802 in test [4] (setting [16]). In addition, the fluorescence slope in test [6] is -0.46 (inactive). Further, the NADPH fluorescence slope in test [7] is -4.6e-05 (inactive). Moreover, in test [8], the slope was 0.0046 (inactive). In addition, the call in test [9] was inactive.
In test [1], `CNCC(O)c1ccc(O)cc1` (stereo not given) showed a cell count of 624. Moreover, the inhibition was 3.3% (inactive) in [1]; -43.9% (inactive) in test [3]; -0.828% (inactive) in test [5]; -0.226% (inactive) and -8.32% (inactive) in test [10]; 14.9% (inactive) in test [11]; 28.2% (inactive) in [12]. Moreover, the inhibition of aggregation in [2] was 4.2% (inactive). Also, the nuclei count amounted to 102% in test [2] and 118% in test [3]. In addition, the z-score was -0.968 in test [4] (setting [14]), -0.213 in test [4] (setting [15]) and 1.33 in [4] (setting [16]). Moreover, in test [6], the fluorescence slope is -0.493 (inactive). Moreover, the NADPH fluorescence slope in [7] is 1.3e-05 (inactive). The slope in test [8] is 0.00558 (inactive). Further, in test [9], the compound was called inactive.
Take `O=c1[nH]c(=O)n(Cc2ccco2)c(O)c1C=NCCCn1ccnc1`: the cell count in test [1] came out at 506. For the same compound, the inhibition was -1.7% (inactive) in test [1]; -104% (inactive) in [3]; -0.584% (inactive) in test [5]; 14.1% (inactive) in test [10]; 8.16% (inactive) in test [11]; 21.1% (inactive) in [12]. Besides, the inhibition of aggregation in test [2] was 4.4% (inactive). Further, the nuclei count in [2] turned out to be 89.9%; in test [3], 123%. The z-score in test [4] (setting [14]) is 0.638; in test [4] (setting [15]), -0.867; in test [4] (setting [16]), 0.884. Moreover, in test [6], the fluorescence slope was -0.334 (inactive). In addition, the NADPH fluorescence slope in [7] is -2.4e-05 (inactive). For the same compound, in test [8], the slope is 0.00606 (inactive). Moreover, in test [9], the call was inactive.
As for `CC[C@@H](CO)NC(=O)[C@@H]1C=C2c3cccc4c3c(cn4C)C[C@H]2N(C)C1`, the cell count in test [1] stood at 540. Besides, the inhibition in test [1] is -4.2% (inactive); in test [3], -32.5% (inactive); in test [5], 5.79% (inactive); in test [10], 5.16% (inactive) and -19.2% (inactive); in [11] it was 18% (inactive); in test [12], 38% (inactive). Moreover, in test [2], the inhibition of aggregation was -7.9% (inactive). Moreover, the values for the nuclei count in [2] and in test [3] were 89.4% and 113%, respectively. For the same compound, the z-score in [4] (setting [14]) is 0.785; in [4] (setting [15]), -0.624; in [4] (setting [16]), -1.05. In test [6], the fluorescence slope was -0.107 (active). In test [7], the NADPH fluorescence slope is -2e-06 (inactive). Moreover, in test [8], the slope was 0.0047 (inactive). In addition, in [9], the result was inactive.
As for `NCCc1ccc(O)cc1`, in [1], the cell count is 431. The inhibition is 6% (inactive) in test [1]; 22.3% (inactive) in test [3]; 7.08% (inactive) in [10]; 12.8% (inactive) in test [11]; 19% (inactive) in [12]. The inhibition of aggregation in test [2] is 11.4% (inactive). Besides, the values for the nuclei count in test [2] and in test [3] were 95.7% and 92.7%, respectively. Further, the fluorescence slope is -0.573 (inactive) in test [6] and 0.00467 (inactive) in [13]. Moreover, the NADPH fluorescence slope in test [7] is -7e-05 (inactive).

For orientation: inhibition means the drop in the measured response relative to a control, in per cent.

(Values after PubChem BioAssay.)
